Data: PubChem BioAssay (NCI)
The panel holds about 83,000 compounds, 20% with a hit somewhere; the sample as a whole holds those more often.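 For each line, cells grew in 96-well plates with the test compound present at a single concentration for 48 hours.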 Unmarked numbers belong to inactive results. Calls of active or inactive are those of the source. Rule for the calls: active = growth percent below 10; inactive = the rest.

What follows are compounds tested on HT29 colon (assay: NCI-60 one-dose screen, 48 h (100 = growth as untreated, 0 = no growth, -100 = all killed)). Conditions: 10 µM unless noted.

| Compound | growth |
| --- | --- |
| CCCCC1COc2cccc3c(SCC(=O)N(C)c4cccc(Cl)c4)cc[n+]1c23 (stereo unspecified) | 100% |
| COc1ccc(-c2c(N)n[nH]c2-c2ccccc2O)cc1OC | 112% |
| CCOC(=O)c1sc(-c2ccc(OS(=O)(=O)c3ccc(C(C)(C)C)cc3)c(C=O)c2)nc1C | 19.7% |
| Cc1nc(Nc2ccc(NC(=S)Nc3ccccc3)cc2)nc2nc(Nc3ccc(S(=O)(=O)O)cc3)[nH]c(=O)c12 | 145% |
| COc1ccc(/C=C2\COc3ccc(O)cc3C2=O)c(OC)c1 | 38.2% |
| COc1ccc(/C(C)=C(\c2ccc(Cl)cc2)c2ccc(OCCCN(C)C)cc2)cc1F | 3.41% (active) |
| Cc1nc(Nc2ccc(NC(=S)Nc3ccccc3)cc2)c2ccccc2n1 | 107% |
| C=C1C(=O)O[C@H]2[C@H]1CC/C(COC(=O)/C=C\C(=O)NCc1ccc(Cn3c(=O)sn(-c4ccc(OC)cc4)c3=O)cc1)=C\CC[C@@]1(C)O[C@@H]21 | -22.9% (active) |
| CN(C)CCn1cc(-c2ccc3c(Nc4ccc(CC(=O)Nc5cccc(F)c5)cc4)ncnc3c2)cn1 | -40.7% [30 µM] (active) |
| COc1cc(/C=C/c2nc(Nc3ccc(S(=O)(=O)Nc4cc(C)on4)cc3)c3ccccc3n2)ccc1O | 85.4% |
| COc1ccc(/C(C)=C(\c2ccc(Cl)cc2)c2ccc(OCCN3CCCC3)cc2)cc1F | -10.5% (active) |
| Cc1nc(Nc2ccc(S(=O)(=O)Nc3cc(C)on3)cc2)c2ccccc2n1 | 98.6% |
| COc1ccc(OC)c(/C=C2\COc3ccc(O)cc3C2=O)c1 | 45.9% |
| CCN(CC)CCOc1ccc(/C(=C(\C)c2ccc(F)c(OC)c2)c2ccc(Cl)cc2)cc1 | 9.08% (active) |
| O[C@H]1CO[C@H]2[C@@H]1OC[C@@H]2Oc1ccc(Nc2ccnc(Nc3ccc(O[C@H]4CO[C@H]5[C@@H]4OC[C@@H]5O)c(Cl)c3)n2)cc1Cl | 9.26% (active) |
| CC(=O)Nc1ccc(-c2cc3c(NCc4ccc(F)cc4)ncnc3s2)cc1 | 102% |

| Compound | growth |
| --- | --- |
| C/C(Cc1ccc(Cl)cc1)=C(/c1ccc(Cl)cc1)c1ccc(OCCN(C)C)cc1 | 8.12% (active) |
| C=C1C(=O)O[C@H]2[C@H]1CC/C(COC(=O)/C=C\C(=O)NCc1ccc(Cn3c(=O)sn(CCCC)c3=O)cc1)=C\CC[C@@]1(C)O[C@@H]21 | -22.2% (active) |
| Cc1nc(Nc2cccc(NC(=O)Nc3ccc(Cl)cc3)c2)c2ccccc2n1 | 80.8% |
| COc1ccc(/C=C2\COc3ccc(O)c(O)c3C2=O)c(OC)c1 | 73.6% |
| CCN(CC)CCOc1ccc(/C(=C(\C)c2ccc(OC)c(F)c2)c2ccc(Cl)cc2)cc1 | 14.9% |
| C=C1C(=O)O[C@H]2[C@H]1CC/C(COC(=O)/C=C\C(=O)NCc1ccc(Cn3c(=O)sn(-c4ccc(C#N)cc4)c3=O)cc1)=C\CC[C@@]1(C)O[C@@H]21 | -13.2% (active) |
| CN(C)CCN1C(=O)c2cccc3c(-c4ccc(-c5nc6c7ccccc7c7ccccc7c6[nH]5)cc4)ccc(c23)C1=O | 81.1% |
| c1ccc([P+](CCCc2n(Cc3ccc4ccccc4c3)c3ccccc3[n+]2Cc2ccc3ccccc3c2)(c2ccccc2)c2ccccc2)cc1 | 23.9% |
| CCCCS(=O)(=O)Oc1ccc(-c2nc(C)c(C(=O)OCC)s2)cc1C=O | 18.5% |
| CCCCN(Cc1ccc(C(=O)NO)cc1)C(=O)Nc1ccc(OCCCCCCCCCn2cc(CCCCC(=O)N[C@H](C(=O)N3C[C@H](O)C[C@H]3C(=O)NCc3ccc(-c4scnc4C)cc3)C(C)(C)C)nn2)cc1 | 19.8% |
| COc1ccc(/C(C)=C(\c2ccc(Cl)cc2)c2ccc(OCCN3CCCCCC3)cc2)cc1F | 10% |
| C=C1C(=O)O[C@H]2[C@H]1CC/C(COC(=O)/C=C\C(=O)NCc1ccc(Cn3c(=O)sn(-c4ccc(Cl)cc4)c3=O)cc1)=C\CC[C@@]1(C)O[C@@H]21 | -28.3% (active) |
| O[C@H]1CO[C@H]2[C@@H]1OC[C@@H]2Oc1ccc(Nc2nc(Nc3ccc(F)c(Cl)c3)ncc2F)cc1Cl | 111% |
| O=C(CCc1nc(-c2cccc(Cl)c2)no1)Nc1ccccn1 | 106% |
| COc1ccc(Cn2cnc3cc(C(=O)Nc4cccc5ccccc45)ccc32)c(OC)c1 | 8.08% [30 µM] (active) |
